According to PubChem BioAssay (NCI):
This is part of a sample that, as a whole, favours compounds with a hit. Of some 83,000 tested, about 20% had one in any assay.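 Each cell line was grown in a 96-well plate and treated with one concentration of compound for 48 hours. Values below 10 were considered active.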 Active and inactive are the calls of the source.

Tests used:
Test in all cases: NCI-60 one-dose screen, 48 h (100 = growth as untreated, 0 = no growth, -100 = all killed)
Settings in all cases: 10 µM unless noted
SR leukemia = tested on: SR leukemia
OVCAR-8 ovarian = tested on: OVCAR-8 ovarian
OVCAR-5 ovarian = tested on: OVCAR-5 ovarian
OVCAR-4 ovarian = tested on: OVCAR-4 ovarian
SK-OV-3 ovarian = tested on: SK-OV-3 ovarian
IGROV1 ovarian = tested on: IGROV1 ovarian
OVCAR-3 ovarian = tested on: OVCAR-3 ovarian
HS 578T breast = tested on: HS 578T breast
NCI/ADR-RES ovarian = tested on: NCI/ADR-RES ovarian
T-47D breast = tested on: T-47D breast
BT-549 breast = tested on: BT-549 breast
MDA-MB-435 melanoma = tested on: MDA-MB-435 melanoma
SW-620 colon = tested on: SW-620 colon
HCT-116 colon = tested on: HCT-116 colon
HCC-2998 colon = tested on: HCC-2998 colon
KM12 colon = tested on: KM12 colon
MCF7 breast = tested on: MCF7 breast

Measured: growth

NS(=O)(=O)c1cc(C2(O)NC(=O)c3ccccc32)ccc1Cl (configuration not stated)
inactive: SR leukemia 91.9% | OVCAR-8 ovarian 103% | OVCAR-5 ovarian 99.1% | OVCAR-4 ovarian 112% | SK-OV-3 ovarian 108% | IGROV1 ovarian 97.1% | OVCAR-3 ovarian 123% | HS 578T breast 118% | NCI/ADR-RES ovarian 107% | T-47D breast 109% | BT-549 breast 97.7% | MDA-MB-435 melanoma 101% | SW-620 colon 109% | HCT-116 colon 98.9% | HCC-2998 colon 109% | KM12 colon 111%

CS(=O)(=O)N1CCN(Cc2cc3nc(-c4cccc5[nH]ncc45)nc(N4CCOCC4)c3s2)CC1 (tested in a mixture with another compound)
inactive: SR leukemia 23.2% | OVCAR-8 ovarian 26.1% | OVCAR-5 ovarian 21.5% | OVCAR-4 ovarian 39.7% | OVCAR-3 ovarian 12.4% | NCI/ADR-RES ovarian 29.6% | BT-549 breast 33.6% | MDA-MB-435 melanoma 15.9% | SW-620 colon 40.8% | HCT-116 colon 23.8% | KM12 colon 24.8%
active: SK-OV-3 ovarian -25.6% | IGROV1 ovarian -30.2% | T-47D breast -7.59% | MCF7 breast 6.96% | HCC-2998 colon -9.43%

CCOC(=O)C1C(=O)NC(C(=O)OCC)(C(=O)OCC)C1CC (configuration not stated)
inactive: SR leukemia 107% | OVCAR-8 ovarian 108% | OVCAR-5 ovarian 105% | OVCAR-4 ovarian 110% | SK-OV-3 ovarian 112% | OVCAR-3 ovarian 125% | HS 578T breast 129% | NCI/ADR-RES ovarian 113% | T-47D breast 109% | BT-549 breast 112% | MDA-MB-435 melanoma 115% | SW-620 colon 115% | MCF7 breast 104% | HCT-116 colon 110% | HCC-2998 colon 108% | KM12 colon 112%

CCOc1cc(/C=C/C(=O)CC(=O)/C=C/c2ccc(OC(=O)CNc3nc4ccc(OC)cc4s3)c(OCC)c2)ccc1OC(=O)CNc1nc2ccc(OC)cc2s1
active: SR leukemia -27.3% | MDA-MB-435 melanoma -22.2% | MCF7 breast 9.28% | HCT-116 colon 4.31% | KM12 colon 9.4%
inactive: OVCAR-8 ovarian 28.6% | OVCAR-5 ovarian 99% | OVCAR-4 ovarian 69.5% | SK-OV-3 ovarian 89.5% | OVCAR-3 ovarian 77.8% | HS 578T breast 23% | NCI/ADR-RES ovarian 82.3% | T-47D breast 79.7% | SW-620 colon 17.9% | HCC-2998 colon 39.6%

O=C1NC(=O)/C(=C\c2ccco2)S1
inactive: SR leukemia 113% | OVCAR-8 ovarian 105% | OVCAR-5 ovarian 95.9% | OVCAR-4 ovarian 121% | SK-OV-3 ovarian 97.1% | OVCAR-3 ovarian 106% | NCI/ADR-RES ovarian 103% | T-47D breast 95.4% | BT-549 breast 104% | SW-620 colon 100% | MCF7 breast 104% | HCT-116 colon 108% | HCC-2998 colon 116% | KM12 colon 103%

O=C1c2cccc(NCCN=Cc3ccccc3O)c2C(=O)c2c(NCCN=Cc3ccccc3O)cccc21
inactive: OVCAR-8 ovarian 17% | OVCAR-5 ovarian 15.9% | SK-OV-3 ovarian 29% | OVCAR-3 ovarian 11.1% | NCI/ADR-RES ovarian 93.9% | T-47D breast 18% | BT-549 breast 49% | MDA-MB-435 melanoma 24.7%
active: SR leukemia -20.9% | OVCAR-4 ovarian 2.43% | HS 578T breast 4.31% | SW-620 colon 0.678% | MCF7 breast 3.69% | HCT-116 colon 7.91% | HCC-2998 colon 2.57% | KM12 colon 6.07%

CC[C@@H](c1ccc(O)c(O)c1)[C@@H](CC)c1ccc(O)c(O)c1
active: T-47D breast -8.01% | SW-620 colon 5.74% | HCT-116 colon 9.12%
inactive: SR leukemia 52.6% | OVCAR-8 ovarian 101% | OVCAR-5 ovarian 115% | OVCAR-4 ovarian 68.1% | SK-OV-3 ovarian 122% | IGROV1 ovarian 98.1% | OVCAR-3 ovarian 50.6% | NCI/ADR-RES ovarian 99.9% | MDA-MB-435 melanoma 62.9% | MCF7 breast 98.8% | HCC-2998 colon 103% | KM12 colon 102%

Cc1nn(-c2ccccc2)cc1/C=C1\SC(N2CCCCC2)=NC1=O
inactive: OVCAR-8 ovarian 81.4% | OVCAR-5 ovarian 103% | SK-OV-3 ovarian 119% | IGROV1 ovarian 68.1% | OVCAR-3 ovarian 96.4% | HS 578T breast 99.7% | NCI/ADR-RES ovarian 89.7% | T-47D breast 82.4% | BT-549 breast 88.2% | MDA-MB-435 melanoma 92% | SW-620 colon 79.8% | MCF7 breast 55.8% | HCT-116 colon 46.7% | HCC-2998 colon 94.5% | KM12 colon 103%
active: SR leukemia 8.09%

C=C1CCC2C(C)(COC(=O)CC)C(OC(=O)CC)CCC2(C)C1C/C=C1/C(=O)OCC1OC(=O)CC (configuration not stated)
inactive: OVCAR-4 ovarian 18.7% | SK-OV-3 ovarian 103% | BT-549 breast 83.6%
active: SR leukemia -23% | OVCAR-8 ovarian -13.9% | OVCAR-5 ovarian -1.17% | IGROV1 ovarian -0.405% | OVCAR-3 ovarian -86.1% | NCI/ADR-RES ovarian -22.9% | T-47D breast -51.9% | MDA-MB-435 melanoma 2.16% | SW-620 colon -62.2% | MCF7 breast -35.1% | HCT-116 colon -100% | HCC-2998 colon -65.8% | KM12 colon 3.97%

Cc1[nH]cnc1/C=C1\SC(N2CCCCC2)=NC1=O
inactive: SR leukemia 97.7% | OVCAR-8 ovarian 105% | OVCAR-5 ovarian 107% | SK-OV-3 ovarian 108% | IGROV1 ovarian 100% | OVCAR-3 ovarian 124% | HS 578T breast 120% | NCI/ADR-RES ovarian 106% | T-47D breast 104% | BT-549 breast 105% | MDA-MB-435 melanoma 108% | SW-620 colon 107% | MCF7 breast 108% | HCT-116 colon 106% | HCC-2998 colon 101% | KM12 colon 114%

O=C1OC(Oc2ccccc2)(c2ccccc2)c2ccccc21 (configuration not stated)
inactive: SR leukemia 79.1% | OVCAR-8 ovarian 102% | OVCAR-5 ovarian 99.6% | SK-OV-3 ovarian 106% | OVCAR-3 ovarian 97% | HS 578T breast 101% | NCI/ADR-RES ovarian 100% | T-47D breast 100% | BT-549 breast 102% | MDA-MB-435 melanoma 102% | SW-620 colon 106% | MCF7 breast 117% | HCT-116 colon 102% | HCC-2998 colon 104% | KM12 colon 93.3%

CN1CCN(CCCCCN=c2cc3c(=O)n(CCCCCN4CCN(C)CC4)c(=O)c4c(NCCCCCN5CCN(C)CC5)cc5c(O)n(CCCCCN6CCN(C)CC6)c(=O)c2c5c4-3)CC1
inactive: OVCAR-8 ovarian 12.6% | NCI/ADR-RES ovarian 110% | T-47D breast 16.5% | BT-549 breast 11.4% | SW-620 colon 21.9% | HCC-2998 colon 29.1%
active: SR leukemia 1.43% | OVCAR-5 ovarian -9.79% | SK-OV-3 ovarian -29.6% | IGROV1 ovarian -0.0469% | OVCAR-3 ovarian 3.82% | HS 578T breast -2.4% | MDA-MB-435 melanoma -41.5% | MCF7 breast -6.01% | HCT-116 colon 2.16% | KM12 colon 2.69%

Nc1nc2c(nnn2Cc2ccc(Cl)c(Cl)c2)c(=O)[nH]1
inactive: SR leukemia 92% | OVCAR-8 ovarian 98.5% | OVCAR-5 ovarian 95.5% | OVCAR-4 ovarian 112% | SK-OV-3 ovarian 97.4% | IGROV1 ovarian 100% | OVCAR-3 ovarian 106% | NCI/ADR-RES ovarian 105% | T-47D breast 84.3% | BT-549 breast 99.4% | SW-620 colon 99.9% | HCC-2998 colon 116% | KM12 colon 90.2%

O=C(O)C1C(c2ccccc2)c2ccccc2C(O)C1CO (configuration not stated)
inactive: SR leukemia 99.6% | OVCAR-8 ovarian 103% | OVCAR-5 ovarian 101% | OVCAR-4 ovarian 108% | SK-OV-3 ovarian 94.9% | IGROV1 ovarian 118% | OVCAR-3 ovarian 134% | NCI/ADR-RES ovarian 109% | T-47D breast 115% | BT-549 breast 103% | MDA-MB-435 melanoma 116% | SW-620 colon 106% | MCF7 breast 97% | HCT-116 colon 101% | HCC-2998 colon 106% | KM12 colon 117%

Nc1ccc(Oc2c(F)c(F)c(Oc3ccc(N)cc3)c(F)c2F)cc1
inactive: SR leukemia 96.3% | OVCAR-8 ovarian 101% | OVCAR-5 ovarian 83.4% | OVCAR-4 ovarian 83.8% | SK-OV-3 ovarian 105% | OVCAR-3 ovarian 101% | HS 578T breast 95.4% | NCI/ADR-RES ovarian 94% | T-47D breast 91.8% | BT-549 breast 108% | MDA-MB-435 melanoma 104% | SW-620 colon 102% | MCF7 breast 129% | HCT-116 colon 81.5% | HCC-2998 colon 73.1% | KM12 colon 110%

O=C1NC(=S)S/C1=C\c1cc(Br)ccc1O
inactive: SR leukemia 95.7% | OVCAR-8 ovarian 103% | OVCAR-5 ovarian 91.6% | OVCAR-4 ovarian 115% | SK-OV-3 ovarian 91.3% | IGROV1 ovarian 110% | OVCAR-3 ovarian 103% | NCI/ADR-RES ovarian 102% | T-47D breast 82.9% | BT-549 breast 104% | MDA-MB-435 melanoma 105% | SW-620 colon 97.6% | MCF7 breast 106% | HCT-116 colon 103% | HCC-2998 colon 103% | KM12 colon 90.6%

O=C(Oc1ccccc1)C(Br)C(Br)c1ccccc1 (configuration not stated)
inactive: OVCAR-8 ovarian 103% | OVCAR-5 ovarian 102% | SK-OV-3 ovarian 114% | HS 578T breast 85.9% | NCI/ADR-RES ovarian 113% | T-47D breast 94% | BT-549 breast 99.9% | MDA-MB-435 melanoma 94.5% | HCT-116 colon 61.2% | KM12 colon 71.9%
active: SR leukemia -23.6% | OVCAR-3 ovarian -47% | SW-620 colon -77%

CC[C@@H](C)/C=C(C)/C=C/C(=O)c1c(O)c(-c2ccc(O)cc2)cn(OC2CC(=O)CCC(C)OC(=O)CC2O)c1=O (some centres not stated)
active: SR leukemia 7.95% | IGROV1 ovarian 4.73% | NCI/ADR-RES ovarian 5.21% | HCC-2998 colon 8.22%
inactive: OVCAR-8 ovarian 17.5% | OVCAR-5 ovarian 53.8% | OVCAR-3 ovarian 18.7% | HS 578T breast 35.1% | T-47D breast 25.8% | BT-549 breast 14.6% | MDA-MB-435 melanoma 12.4% | SW-620 colon 22.9% | MCF7 breast 21.7% | KM12 colon 19.8%

COC(=O)c1cc2c(/C=C3/NC(=S)NC3=O)coc2n1C
inactive: SR leukemia 78.3% | OVCAR-8 ovarian 76.3% | OVCAR-5 ovarian 96.7% | OVCAR-4 ovarian 112% | SK-OV-3 ovarian 68.5% | OVCAR-3 ovarian 95.6% | HS 578T breast 66.3% | NCI/ADR-RES ovarian 105% | T-47D breast 80.3% | BT-549 breast 72.9% | MDA-MB-435 melanoma 94.7% | SW-620 colon 96.6% | MCF7 breast 81.3% | HCT-116 colon 96.8% | HCC-2998 colon 103% | KM12 colon 96.5%

NC(=O)NC1(C(=O)O)CCCC1
inactive: SR leukemia 91.8% | OVCAR-8 ovarian 106% | OVCAR-5 ovarian 98.5% | OVCAR-4 ovarian 118% | SK-OV-3 ovarian 109% | IGROV1 ovarian 119% | OVCAR-3 ovarian 115% | NCI/ADR-RES ovarian 111% | T-47D breast 93.6% | BT-549 breast 111% | MDA-MB-435 melanoma 107% | SW-620 colon 109% | MCF7 breast 98.9% | HCT-116 colon 115% | HCC-2998 colon 108% | KM12 colon 107%
